# Assay results reported in PubChem BioAssay (EPA / NIEHS).
# Calls of active or inactive are those of the source. Rule for the calls: active = hit-call score of the fitted dose curve at least 0.9, where 1 is the maximum; inactive = score below 0.9.
# Experiment: APR_HepG2_MitoMembPot_1hr: Apredica 1-hour HepG2 Assay for Mitochondrial Membrane Potential (AID 2282675)
# Conditions: imaging, actives raise or lower the signal
# Method: APR_HepG2_1hr is a cell-based, multiplexed-readout assay that uses HepG2, a human liver cell line, with measurements taken at 1 hour after chemical dosing in a 384-well plate.APR_HepG2_MitoMembPot_1hr is one of 10 assay component(s) measured or calculated from the APR_HepG2_1hr assay. It is designed to make measurements of dye binding, a form of membrane potential reporter, as detected with fluorescence intensity signals by HCS Fluorescent Imaging technology.Data from the assay component APR_HepG2_MitoMembPot_1hr was analyzed into 1 assay endpoint. This assay endpoint, APR_HepG2_MitoMembPot_1hr, was analyzed with bidirectional fitting relative to DMSO as the negative control and baseline of activity. Using a type of membrane potential reporter, gain or loss-of-signal activity can be used to understand changes in the signaling. Furthermore, this assay endpoint can be referred to as a primary readout, because this assay has produced multiple assay endpoints where this one serves a signaling function. To generalize the intended target to other relatable targets, this assay endpoint is annotated to the cell morphology intended target family, where the subfamily is organelle conformation.
# Cells were treated with dimethyl sulfoxide (DMSO) as a solvent control at a final concentration of 0.5% v/v or with compounds in DMSO with a resulting final DMSO concentration of 0.5% v/v. Compound treatment was done at concentrations of 0.39, 0.78, 1.56, 3.12, 6.24, 12.5, 25, 50, 100, and 200 uM in duplicate on each plate. Cells were treated with compounds for 1, 24, or 72 hr. Carbonyl […] m-chloro-phenylhydrazone (CCCP) and taxol were used as positive controls for mitochondrial function and cytoskeletal stability, respectively; DMSO served as the negative control for this experiment. Cells were fixed by the direct addition of 50 uL formaldehyde in Hank's Balanced Salt Solution (HBSS) to a final concentration of 3.7%. After incubation in the fixation medium for 30 min at room temperature (293-298 K), cells were rinsed twice with HBSS and treated with cell permeabilization buffer (16 uL of 0.5% Triton X-100) for 10 min at room temperature (293-298 K) before labeling. For mitochondrial membrane potential and mitochondrial measurements, pre-fixed cells were incubated with 50 uL of MitoTracker Red CMXRos (Invitrogen) at a concentration of 250 nM for 30 min before fixation. In the remaining cases, post-fixed cells were labeled by incubation with a multiplexed mixture of primary antibodies in HBSS for 60 min at room temperature (293-298 K) to detect immunoreactivity of c-Jun (1:500), phospho-histone H3 (1:100), phospho-histone H2A.x (1:200), p53 (1:400), alpha-tubulin (1:200) and Hoechst 33342 (2 ug/mL). Cells were labeled for multiplexed imaging on two separate plates: a) Hoechst 33342, MitoTracker Red, phospho-histone H3, and alpha-tubulin, and b) Hoechst 33342, phospho-histone H2A.x, and c-Jun. A final rinse with HBSS (50 uL) was performed before analysis. The primary and secondary antibodies for the proteins were phospho-histone H3 (rabbit anti-phospho-histone H3 and FITC-donkey anti-rabbit IgG), phospho-histone H2A.x (mouse anti-phospho-histone H2A.x and FITC-donkey anti-mouse IgG), c-Jun (rabbit anti-phospho-c-Jun and Cy3-donkey anti-rabbit IgG), p53 (sheep anti-p53 and Cy5-donkey anti-sheep IgG), alpha-tubulin (mouse anti-alpha-tubulin and Cy5-donkey anti-mouse IgG). These antibodies are available as the CellCiphr HepG2 assay kit (Millipore).Digital images of each well were captured using a Cellomics ArrayScan VTI (Thermo Scientific Cellomics) (0.8 NA objective, 0.63x optical coupler, and XF-93 filter set) at 20x magnification. The images were acquired using the autofocus feature of the ArrayScan instrument, which entails the following steps. First, the camera focuses on channel 1 (Hoechst 33342), where nuclei are identified. Second, a Z offset of 1 um is used for capturing mitochondria (MitoTracker Red). […]
SMILES,outcome,AC50
c1ccc(Nc2ccccc2)cc1,inactive,–
CCCCCOC(=O)COc1cc(N2C(=O)C3=C(CCCC3)C2=O)c(F)cc1Cl,inactive,–
COC(=O)c1ccccc1S(=O)(=O)NC(=O)Nc1nc(OC(F)F)cc(OC(F)F)n1,inactive,–
CCC(C)OC(=O)N1CCCCC1CCO (stereo not given),inactive,–
CCCOC(=O)c1ccc(C(=O)OCCC)nc1,inactive,–
CCOC(=O)NCCOc1ccc(Oc2ccccc2)cc1,inactive,–
S=C(S)NCCNC(=S)S.[Mn+2].[S-]C([S-])=NCCN=C([S-])[S-].[Zn+2],inactive,–
CCCCC(CC)CN1C(=O)C2C3C=CC(C3)C2C1=O (stereo not given),inactive,–
CSC(=O)c1cccc2nnsc12,inactive,–
COC(=O)c1cccc(C)c1S(=O)(=O)NC(=O)Nc1nc(OCC(F)(F)F)nc(N(C)C)n1,inactive,–
COc1c(Cl)ccc(Cl)c1C(=O)O,inactive,–
CC(C)(c1ccc(O)cc1)c1ccc(O)cc1,inactive,–
COC(=O)c1c(Cl)nn(C)c1S(=O)(=O)NC(=O)Nc1nc(OC)cc(OC)n1,inactive,–
COC(=O)CSc1cc(N=c2sc(=O)n3n2CCCC3)c(F)cc1Cl,inactive,–
CCN(CC)C(=O)c1cccc(C)c1,inactive,–
N#CSCSc1nc2ccccc2s1,inactive,–
CN(C)C(=O)Nc1ccc(Cl)c(Cl)c1,inactive,–
CC1(C)C(C=C(Cl)Cl)C1C(=O)OCc1cccc(Oc2ccccc2)c1 (stereo not given),inactive,–
COCCO,inactive,–
COC(=O)c1ccc(I)cc1S(=O)(=O)NC(=O)Nc1nc(C)nc(OC)n1,inactive,–

SMILES,outcome,AC50
CCCCC(CC)COC(=O)c1ccccc1C(=O)O (stereo not given),inactive,–
CCNc1nc(N)nc(Cl)n1,inactive,–
Cc1nn(C)c(Oc2ccccc2)c1C=NOCc1ccc(C(=O)OC(C)(C)C)cc1,inactive,–
COC(=O)c1ccccc1C(=O)O,inactive,–
CCOC(=O)COc1cc(-n2ncc(C(F)(F)F)c(C)c2=O)c(F)cc1Cl,inactive,–
COc1nc(C)nc(NC(=O)NS(=O)(=O)c2ccccc2OCCCl)n1,inactive,–
CCCN(CCC)c1c([N+](=O)[O-])cc(C(F)(F)F)c(N)c1[N+](=O)[O-],inactive,–
O=C(O)C1(C(=O)Nc2ccc(Cl)cc2Cl)CC1,inactive,–
S=C([S-])NCCNC(=S)[S-].[Mn+2],inactive,–
CCCCCCC(C)OC(=O)COc1nc(F)c(Cl)c(N)c1Cl (stereo not given),inactive,–
CC(C)(C)[C@@H](O)[C@@H](Cc1ccc(Cl)cc1)n1cncn1,inactive,–
CCC(O)=C1C(=O)CC(C(=O)O)CC1=O (stereo not given),inactive,–
CCCCOCCOCCOCc1cc2c(cc1CCC)OCO2,inactive,–
CCCCOC(=O)C(C)Oc1ccc(Oc2ccc(C(F)(F)F)cn2)cc1 (stereo not given),inactive,–
OB(O)O,inactive,–
CCOC(=O)[C@H](C)Oc1ccc(Oc2nc3ccc(Cl)cc3o2)cc1,inactive,–
c1ccc2[nH]c(-c3cscn3)nc2c1,inactive,–
CCCOC(=O)NCCCN(C)C,inactive,–
O=C(Nc1ccc([N+](=O)[O-])cc1Cl)c1cc(Cl)ccc1O,–,1.94 µM (active)
CCCN(CCC)C(=O)SCC,inactive,–
